According to the supplement of paper PMC6555819:

Key:
Assay in all cases: PBM binding z-score (relative to random genomic background probes); higher = stronger binding; sequences stand for … in GC…GCGATTGACAGCGTAGAATGAAGG
[1] = system: RARb homodimer (NR concentration 270 nM)
Summary of the method: (§1)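 Binding z-scores were set against random background probes. The data came from custom Agilent 4×180K protein-binding microarrays carrying double-stranded probes with 34-nt variable regions, incubated 1 h with ligand-free nuclear receptor dimers. Partner-specific antibodies detected binding, and scanned fluorescence was regression-normalized.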

[2] = system: RARg:RXRa (NR concentration 270 nM, RXRa partner concentration 90 nM)
Summary of the method: as §1

[3] = system: RARg homodimer (NR concentration 270 nM)
Summary of the method: as §1

[4] = system: RXRa DBDmut IVT, anti-RXR (DBD mutation: RXRa K156A/R161A, NR concentration 90 nM)
Summary of the method: as §1

[5] = system: RXRa homodimer (NR concentration 180 nM)
Summary of the method: as §1

[6] = system: THRa:RXRa (NR concentration 90 nM, RXRa partner concentration 90 nM)
Summary of the method: as §1

[7] = system: THRa homodimer (NR concentration 90 nM)
Summary of the method: as §1

[8] = system: VDR:RXRa (NR concentration 270 nM, RXRa partner concentration 90 nM)
Summary of the method: as §1

[9] = system: VDR homodimer (NR concentration 270 nM)
Summary of the method: as §1

Row | Sequence | PBM binding z-score [1] | PBM binding z-score [2] | PBM binding z-score [3] | PBM binding z-score [4] | PBM binding z-score [5] | PBM binding z-score [6] | PBM binding z-score [7] | PBM binding z-score [8] | PBM binding z-score [9]
1 | AGAATGAGGTTATTAAGATCAGGGAGTTGCGGTC | 0.826 | 1.05 | 0.672 | 1.99 | 1.78 | 2.17 | 0.897 | 2.3 | 1.39
2 | TCTAGCAGGCCAGAGGGTCACTCCAGAGGTACGG | 2.59 | 2.1 | 1.86 | -0.234 | 1.97 | 1.38 | -0.258 | 0.993 | 0.403
3 | ACTATTAGTTTAGACGAGGGCAACCGATAGGTTG | 1.49 | 0.78 | 1.15 | 0.931 | 0.581 | 2.5 | 0.435 | 0.8 | 1.65
4 | TTACCAAGGTGGAAGGTCGTTGATGCACGCCTTG | 0.907 | 0.595 | 0.158 | -0.443 | 1.43 | 0.674 | -0.0203 | 0.464 | 0.895
5 | TCTAGGTGGTCAAAGGTCACACACTCGAAATGCG | 5.07 | 7.33 | 6.07 | 1.85 | 8.65 | 4.41 | 1.74 | 5.38 | 2.4
6 | ATCGAAAGGTCGAGGTAAGTATAGAGAAAGGGAA | 2.39 | 4.25 | 4.27 | 0.467 | 4.6 | 2.58 | 0.233 | 2.36 | 0.546
7 | CCTGCTGGGTCATGGTCAGCTAATCTACAGTATG | 2.6 | 3.56 | 3.65 | 0.81 | 2.88 | 2.04 | 0.0617 | 1.28 | -0.0341
8 | CCTCGGAGGACAACAGGAGGTTAGAGCTGCCAGA | 1.12 | 0.878 | 1.47 | 0.257 | -0.0815 | 1.19 | 0.00678 | -0.265 | 0.0214
9 | GCGACTAGGGCAAAGCAGGTTACCATAAGGTTGG | 0.924 | 0.573 | 1.01 | -0.427 | 0.44 | 2.98 | 0.052 | -0.209 | -0.405
10 | TAAATGAGGTTAAAGATCAGGGAACGTGGCGTCG | 1.22 | 2.58 | 1.64 | 1.2 | 4.01 | 3.09 | 0.733 | 2.22 | 1.12
11 | GATACAGGGTCAAGGCCAGGGTACGCGTATTGAT | 3.96 | 5.8 | 4.85 | 2.61 | 5.97 | 3.95 | 1.51 | 4.71 | 2.65
12 | CCTAGCAGGCCAATCTGGGTCTCTCAAGGCTTGA | -0.52 | -0.494 | -0.505 | -0.243 | -0.68 | 0.975 | -0.574 | -0.64 | -0.65
13 | TCTATTAGTTGAAGGGCACCCGACGAGTCCGTTT | 1.26 | 0.402 | 0.483 | 1.77 | 0.846 | 0.413 | 0.444 | 1.02 | 1.93
14 | TCATATAGGCAATACAGGTGAAAGTCGGCATCTA | 0.329 | 0.188 | 0.134 | 1.25 | 0.668 | 0.629 | -0.127 | 0.582 | -0.277
15 | CCTACTGGGCCATTCAGAGGTCAGTGATCATATG | 3.78 | 4 | 2.75 | 0.291 | 2.29 | 2.18 | 0.651 | 1.59 | 1.13
16 | GCTAGTTGGTCAGTAAAAGGCCACACACCGGTCG | 1.83 | 0.944 | 0.676 | -0.169 | 0.227 | 0.0278 | -0.175 | -0.219 | -0.584
17 | TCTTGTAGATAAAGCAGGTTAAGAAAGCCTGAGT | 0.29 | 0.138 | 0.0703 | 0.785 | 0.499 | 0.47 | -0.334 | 0.751 | 0.374
18 | TTAACAAGGTGAAGGTCGTTGATCCCTCTGTAGA | 1.5 | 1.38 | 1.26 | 0.219 | 1.88 | 2.4 | 0.923 | 1.35 | 0.715
19 | CGTCAAAGTTCAACGAAGGTAACGTAAAGCACGC | 4.08 | 5.47 | 6.39 | 4.2 | 4.5 | 4.52 | 0.29 | 4.39 | 3.33
20 | TAGCCTTGGTCATTCAGGGGCCAGTATAGAAAGC | 1.09 | 2.02 | 0.792 | -0.76 | 0.416 | 0.75 | -0.852 | -0.0829 | -0.456
21 | CATAGTTGGTCAGGAGGTCACACACCGGATATGA | 4.18 | 5.09 | 4.47 | 0.639 | 4.6 | 3.46 | 2.32 | 3.94 | 3.09
22 | GCGACTGGGGCAAAGCAGTTTACCATAAGGTTGG | 0.187 | 0.073 | 0.187 | 0.0079 | -0.0226 | 0.718 | -0.284 | 0.278 | -0.185
23 | TCTGGTAGGTCAACGATGGTCAGCTAATCTGCTA | 3.75 | 4.31 | 4.78 | 1.26 | 3.49 | 2.98 | 0.7 | 2.2 | 0.622
24 | TCTAGTTGGTCACGGAGGTCACTCACGACGGGTA | 4.12 | 4.23 | 4.31 | 1.24 | 3.96 | 3.23 | 2.26 | 5.6 | 2.93
25 | GCCGCTAGGTCAACTGATGGTCAGCTAAAGCTCG | 3.66 | 5.19 | 5.22 | 1.45 | 2.97 | 2.97 | 0.878 | 1.45 | -0.321
26 | CGTCAAAGTTCAAGGTAACTTAACAGAAAGCAGC | 3.81 | 5.06 | 6.29 | 4.24 | 4.36 | 2.71 | 0.957 | 3.73 | 2.74
